Source: the antibiotic and cytotoxicity screens of Wong et al. (2023)
Screen size: about 39,000 compounds; about 3,300 (8.5%) were called active. The list comes from a sample in which actives are over-represented; it also holds similar structures and randomly drawn compounds.

test system: HepG2; experiment: cytotoxicity call (relative viability < 0.9); conditions: 10 µM

| SMILES | cytotoxicity call |
| --- | --- |
| Cc1cc(=O)n(CNC(=O)c2ccco2)cn1 | inactive |
| C[C@@H]1CN([C@H](C)CO)S(=O)(=O)c2ccc(-c3ccccc3F)cc2O[C@@H]1CN(C)Cc1cncnc1 | inactive |
| CN(C)Cc1cn(CC[C@H]2CC[C@@H](NS(=O)(=O)c3ccccc3)[C@H](CO)O2)nn1 | inactive |
| C[C@@H]1CN([C@H](C)CO)C(=O)c2cc(NS(=O)(=O)c3ccc(F)cc3)ccc2O[C@H]1CN(C)Cc1ccc(Cl)c(Cl)c1 | inactive |
| C[C@@H]1CN([C@H](C)CO)C(=O)c2cc(NC(=O)C3CCCCC3)ccc2O[C@@H](C)CCCCO[C@H]1CN(C)C(=O)C1CCCCC1 | inactive |
| C[C@H](CO)N1C[C@H](C)[C@@H](CN(C)Cc2ccc(C(=O)Nc3ccccc3N)cc2)Oc2ccc(NC(=O)Nc3ccc(F)cc3)cc2C1=O | inactive |
| C[C@@H]1CN([C@@H](C)CO)C(=O)c2cccc(NC(=O)c3ccc(-c4nccs4)cc3)c2O[C@@H]1CN(C)C(=O)Nc1ccc(C(F)(F)F)cc1 | active |
| C[C@@H]1CN([C@H](C)CO)C(=O)Cc2cc(NC(=O)Nc3ccc(C(F)(F)F)cc3)ccc2O[C@H]1CN(C)Cc1ccc(C(=O)O)cc1 | inactive |
| C[C@@H]1CCCCO[C@@H](CN(C)Cc2ccc(C(=O)O)cc2)[C@H](C)CN([C@@H](C)CO)C(=O)c2cc(NS(=O)(=O)c3ccc(F)cc3)ccc2O1 | inactive |
| C[C@@H]1CN([C@H](C)CO)C(=O)c2cc(NS(=O)(=O)c3ccccc3)ccc2O[C@@H]1CN(C)Cc1ccc(-c2ccccc2)cc1 | inactive |
| Cc1ccc(S(=O)(=O)N(C)C[C@@H]2OCCCC[C@@H](C)Oc3ccc(NS(=O)(=O)c4ccc(Cl)cc4)cc3C(=O)N([C@@H](C)CO)C[C@@H]2C)cc1 | inactive |
| C[C@@H]1CCCCO[C@H](CN(C)C(=O)CCCN(C)C)[C@@H](C)CN([C@H](C)CO)C(=O)c2cc(NC(=O)Nc3ccc(F)cc3)ccc2O1 | inactive |
| C[C@@H]1CN([C@H](C)CO)C(=O)Cc2cc(NC(=O)Nc3ccc(C(F)(F)F)cc3)ccc2O[C@@H]1CN(C)Cc1ccc(-c2ccccc2)cc1 | active |
| C[C@@H]1CN([C@@H](C)CO)C(=O)c2cc(NC(=O)c3ccccc3)ccc2O[C@@H](C)CCCCO[C@H]1CN(C)S(=O)(=O)c1ccc(Cl)cc1 | active |
| CCC[C@@H](O)C#Cc1cnc2c(c1)C(=O)N([C@H](C)CO)C[C@H](C)[C@H](CN(C)S(=O)(=O)c1cccs1)O2 | inactive |
| O=C1Nc2ccc(I)cc2C1=Cc1cc(Br)c(O)c(Br)c1 | active |
| C[C@@H]1CN([C@@H](C)CO)C(=O)c2cc(NC(=O)Cc3cn(C)c4ccccc34)ccc2O[C@@H]1CN(C)Cc1ccc(Cl)c(Cl)c1 | active |
| O=C(C1=C[C@H](c2csc3ccccc23)C[C@H](OCc2ccc(CO)cc2)O1)N1CCN(Cc2ccccc2)CC1 | inactive |
| C[C@@H]1CCCCO[C@@H](CN(C)C(=O)Nc2cccc3ccccc23)[C@@H](C)CN([C@@H](C)CO)C(=O)c2cc(NC(=O)Cc3ccccc3)ccc2O1 | inactive |
| COc1ccc(-c2cc(=O)c3c(O)cc(O[C@@H]4O[C@H](CO[C@@H]5O[C@@H](C)[C@H](O)[C@@H](O)[C@H]5O)[C@@H](O)[C@H](O)[C@H]4O)cc3o2)cc1O | inactive |
| Cc1ccc(S(=O)(=O)N(C)C[C@H]2Oc3ccc(NC(=O)Nc4ccc(C(F)(F)F)cc4)cc3C(=O)N([C@H](C)CO)C[C@H]2C)cc1 | active |

| SMILES | cytotoxicity call |
| --- | --- |
| C[C@H](CO)N1C[C@H](C)[C@H](CN(C)S(=O)(=O)c2ccccc2)Oc2c(NC(=O)c3ccncc3)cccc2C1=O | inactive |
| CC(C)NC(=O)Nc1cccc2c1O[C@H](CN(C)S(=O)(=O)c1ccc(Cl)cc1)[C@H](C)CN([C@@H](C)CO)C2=O | inactive |
| C[C@H](CO)N1C[C@H](C)[C@H](CN(C)C(=O)Nc2cccc3ccccc23)Oc2ncc(-c3cccc(F)c3)cc2C1=O | inactive |
| Cc1noc(C)c1NC(=O)N(C)C[C@@H]1Oc2c(NS(=O)(=O)c3cn(C)cn3)cccc2C(=O)N([C@H](C)CO)C[C@@H]1C | inactive |
| C[C@@H]1CCCCO[C@H](CN(C)C(=O)Nc2ccc(C(F)(F)F)cc2)[C@H](C)CN([C@H](C)CO)C(=O)c2cc(NS(=O)(=O)c3ccccc3)ccc2O1 | active |
| COc1ccc([C@@H](NC(=O)C2CCN(Cc3ccc(Oc4ccccc4)cc3)CC2)c2ccccc2C)cn1 | inactive |
| C[C@H]1CN([C@@H](C)CO)C(=O)Cc2cc(NC(=O)Nc3cccc4ccccc34)ccc2O[C@@H]1CN(C)Cc1ccc2c(c1)OCO2 | inactive |
| CCOc1ccccc1OCCNC(C)Cc1ccc(OC)c(S(N)(=O)=O)c1.Cl (configuration not stated) | inactive |
| N#CCC(=O)N1CCSCC1 | inactive |
| Cl.N=C(NN=Cc1ccc(Cl)cc1)NN=Cc1ccc(Cl)cc1 | inactive |
| C[C@H]1CCCCO[C@@H](CN(C)CC2CCCCC2)[C@@H](C)CN([C@@H](C)CO)C(=O)c2cc(NS(=O)(=O)c3ccc(Cl)cc3)ccc2O1 | inactive |
| COc1ccc(CN(C)C[C@@H]2Oc3ccc(NS(=O)(=O)c4c(C)noc4C)cc3CC(=O)N([C@H](C)CO)C[C@@H]2C)cc1 | inactive |
| COCCOC(=O)N1C(=O)[C@@]2(c3cc(C#CC4=CCCCC4)ccc31)[C@H](C(=O)N1CCc3cc(OC)c(OC)cc3C1)[C@H]1C(=O)O[C@H](c3ccccc3)[C@H](c3ccccc3)N1[C@@H]2c1ccc(O)cc1 | inactive |
| Cc1ccc(OCc2ccc(Cl)cc2)c(C(C)(C)C)c1 | inactive |
| C[C@H]1CNC(=O)[C@@H](CC(=O)N(CCOC(=O)NCCCCCC(=O)NO)Cc2ccccc2)C/C=C/CC[C@H](NC(=O)OC(C)(C)C)C(=O)O1 | inactive |
| COc1ccc(S(=O)(=O)N(C)C[C@@H]2Oc3c(NC(=O)Nc4cccc5ccccc45)cccc3C(=O)N([C@@H](C)CO)C[C@H]2C)cc1OC | inactive |
| C[C@H](CO)N1C[C@H](C)[C@H](CN(C)Cc2ccc(C(=O)O)cc2)Oc2c(NC(=O)C3CC3)cccc2C1=O | inactive |
| C[C@@H]1CN([C@H](C)CO)C(=O)Cc2cc(NC(=O)Nc3ccc(C(F)(F)F)cc3)ccc2O[C@@H]1CN(C)S(C)(=O)=O | inactive |
| CN(C)CC[C@H](CSc1ccccc1)Nc1ccc(S(=O)(=O)NC(=O)c2ccc(N3CCN(Cc4ccccc4-c4ccc(Cl)cc4)CC3)cc2)cc1[N+](=O)[O-] | inactive |
| C[C@@H]1CCCCO[C@@H](CN(C)C(=O)c2ccncc2)[C@H](C)CN([C@@H](C)CO)C(=O)c2cc(NS(=O)(=O)c3ccc(Cl)cc3)ccc2O1 | inactive |
| CCCCOc1ccc(CC(=O)NO)cc1 | active |
